Reference: PubChem BioAssay AID1220 (Sanford-Burnham Center for Chemical Genomics, 2008)
Among all 190,000 compounds or so, about 1,300 (0.68%) were called active. Cut-off read from the data, not from the text of the source: active = inhibition above about 50%; inactive = the rest. What follows is part of a selection rich in actives, with near analogues and random picks from the rest.

Molecular target: Mannose-6-phosphate isomerase (Homo sapiens) (UniProt P34949)
Test: human PMI inhibitors, high substrate, primary screen, biochemical, fluorescence intensity, high mannose 6-phosphate (AID 1220)
Settings: recombinant PMI enzyme, coupled fluorescence intensity; at 20 µM; hits give high values

Mannose-6-phosphate isomerase (Homo sapiens), sequence (P34949 whole entry, looked up): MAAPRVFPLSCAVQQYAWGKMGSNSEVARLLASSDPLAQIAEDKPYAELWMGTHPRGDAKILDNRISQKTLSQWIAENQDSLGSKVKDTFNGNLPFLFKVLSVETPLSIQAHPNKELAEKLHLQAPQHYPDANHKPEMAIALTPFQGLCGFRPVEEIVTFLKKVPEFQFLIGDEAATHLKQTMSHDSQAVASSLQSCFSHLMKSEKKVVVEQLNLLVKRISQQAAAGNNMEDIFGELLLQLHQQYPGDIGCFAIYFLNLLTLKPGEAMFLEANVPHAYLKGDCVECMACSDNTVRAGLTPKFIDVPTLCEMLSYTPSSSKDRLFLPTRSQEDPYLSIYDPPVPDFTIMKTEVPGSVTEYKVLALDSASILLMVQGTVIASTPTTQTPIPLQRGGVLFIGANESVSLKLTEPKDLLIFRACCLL

inhibition, active:
CC1=C(C#N)C(=O)NC(=O)/C1=C\c1ccc(-c2cc(C)c(C)cc2[N+](=O)[O-])o1 52.8%
Cc1ccccc1N=Cc1cc2c(cc1[N+](=O)[O-])OCO2 53.3%
CN1/C(=C/c2cc[n+](C)c3ccccc23)C=Cc2ccccc21 58%
O=C1OC(Nc2cc(Br)cc3cccnc23)c2ccccc21 (configuration not stated) 50.7%
N#Cc1c2c(c(NCc3ccco3)n3c1nc1ccccc13)CCC2 50.2%
COc1cc(O)c(NC(C)=O)c2nonc12 62.4%
Oc1ccc2ccccc2c1Br 52.5%
C=CCNc1nc(-c2c(C)nc3sccn23)cs1 55.2%
COc1ccc2c(c1)C1=NN(/C(C)=C/C(C)=O)C(c3ccc(F)cc3)C1CC2 (configuration not stated) 56.3%
CC1CCN(C(=O)Nc2ccc3nsnc3c2)CC1 62%
CCOC(=O)c1c(-c2cccc([N+](=O)[O-])c2)csc1N 50.3%
O=[N+]([O-])c1cc2oc3c(c2c(C=NCc2ccncc2)c1O)CCCC3 52.5%

inhibition, inactive:
CCN1CCN(c2cc(C)c3cc(NC(=O)c4ccc(Br)o4)ccc3n2)CC1 -5.1%
O=c1[nH]cnc2c([N+](=O)[O-])cccc12 -12.2%
COc1ccc(NC(=O)/C=C/c2ccc3c(c2)OCO3)cc1 8.9%
CCCCNC(=O)c1ccc(CNS(=O)(=O)c2ccc(Br)cc2)cc1 4.4%
N#C/C(=C/c1ccc(N2CCOCC2)o1)c1ccc(Cl)cc1 42.5%
O=C(CN1CCOCC1)Nc1ccc2c(c1)OCO2 4.7%
CC(On1c(-c2ccccc2)nc2ccc(Cl)cc21)C(=O)O (configuration not stated) -10.3%
Cc1cc(NC(=O)c2sc(Nc3ccc(F)c(Cl)c3)nc2N)no1 -10.8%
c1cncc(-c2cccnc2)c1 -2.8%
C=CCNc1nc(N2CCOCC2)c(C#N)c2c1CN(C)CC2 37.3%
C#CCNC(=O)C1=C[C@H](c2ccc(Br)cc2)C[C@H](OCCCCO)O1 37.7%
O=C(COc1ccc(Br)cc1)NCCO 8.7%
Cc1ccc(C(=O)NNC(=O)C2CCN(c3nc(C)cc(C)n3)CC2)cc1 -8.6%
NC(=S)Nc1ccc2c(c1)OCO2 1.7%
Clc1cccc(-c2ccc(C=Nc3ccc(N4CCOCC4)cc3)o2)c1 33.8%
Cc1cc(S(=O)(=O)Nc2ccc(N(C)C)cc2)c(C)s1 10.9%
CCN(CC)c1ccc(N2C(=O)c3ccccc3C2=O)cc1 4.2%
COc1ccccc1N1CCN(Cc2cc(Br)c(O)c3ncccc23)CC1 43.7%
COc1cc(/C=C/C(=O)N2CCCc3ccccc32)cc(OC)c1OC -12.4%
O=C1C(Nc2ccc(O)cc2)=C/C(=N/S(=O)(=O)c2cccs2)c2ccccc21 47.6%
O=C(CSc1ccc2nnc(-c3ccccc3)n2n1)NCc1ccc2c(c1)OCO2 2.7%
COC1(NC(=O)c2ccccc2)C(C)=CC(=O)C=C1C 6.7%
COc1cccc(NC(=O)CNC(=O)c2ccc(C)cc2)c1 0.9%
CCCC(=O)NC(c1ccc(OC)c(OC)c1)c1cc(Cl)c2cccnc2c1O (configuration not stated) 48.4%
CCOC(=O)N1CCC(NC(=O)C2CCCN(c3nc4ccccc4o3)C2)CC1 (configuration not stated) 3.2%
Cn1c(CSc2nc3ccccc3s2)nnc1SCC(=O)NCCCN1CCOCC1 -11.8%
COc1cc(OC)cc(C(=O)N2CCCc3ccccc32)c1 12.7%
COc1cc2c(cc1OC)CN(C(=O)CSc1nnc(C)s1)CC2 -13.4%
CC(=O)c1ccc2c3c(cccc13)CC2 6%
CCOc1ccc(CN2CCN(S(=O)(=O)c3ccc(NC(C)=O)cc3)CC2)cc1OC -3.6%
Cc1ccccc1NC(=O)c1oc(=O)c2ccccc2c1-c1ccccc1 -3.9%
COc1ccc(-c2cc(C(=O)Nc3cc(C)on3)no2)cc1 -3.1%
CCOC(=O)Cc1csc(SCC(=O)NC2CCCCC2)n1 -6%
N#CC1=C(N)N(c2ccccc2C#N)C2=C(C(=O)CCC2)C1c1ccsc1 (configuration not stated) 19.7%
CCCc1nc2c(=O)[nH]c3ccccc3c2o1 -0.9%
CN(C)CCCNc1oc(-c2ccccc2)nc1C#N -7.3%
COc1ccc(C(=O)N/N=C(\C)CC(=O)N2CCN(C=O)CC2)cc1 -9.2%
Cn1c(SCC(=O)Nc2cccc(Br)c2)nnc1-c1cc2ccccc2o1 -14.1%
O=C(CCCCCn1c(=O)[nH]c2ccccc2c1=O)N1CCN(Cc2ccc3c(c2)OCO3)CC1 -4%
CCc1ccc(OCC(=O)N(C)CCC#N)c(Br)c1 3.1%
CCOC(=O)c1cc(CC)sc1NC(=O)CC1Sc2ccc(C(F)(F)F)cc2NC1=O (configuration not stated) -5.2%
COCCCNc1ncnc2c1[nH]c1ccccc12 16.1%
O=C1CC(C(=O)N(c2ccccc2)C(C(=O)NC2CCCC2)c2ccncc2)CS1 (configuration not stated) 0.6%
O=C1CN2NC(=S)N(c3ccccc3)C2=CN1c1ccc(Cl)cc1 -1.1%
Fc1ccc(C2=Nc3cccc4cccc(c34)N2)cc1 45.2%
Cc1nc2ccc(NC(=S)NC3CC3)cc2nc1C 46.4%
O=C(ONc1ccc(N=NC(=O)c2ccccc2O)cc1)c1ccccc1 22.9%
O=C(OCCOCCN=C1NS(=O)(=O)c2ccccc21)C1CC(=O)N(c2ccccc2)C1 (configuration not stated) -2.6%
Cc1cccc(C)c1NC(=O)C(=O)c1cn(C)c2ccccc12 -8.1%
Nc1nonc1N1CCCCC1 13.1%
CN(CCO)c1cc(N2CCC3(CC2)OCCO3)c2nonc2c1[N+](=O)[O-] 34.9%
COc1cnc(-c2ccccn2)nc1Oc1ccccc1 12.7%
COc1ccc(/C=N/Nc2nccnc2Cl)cc1 -6.9%
N/C(=N\OS(=O)(=O)c1ccccc1)c1ccncc1 -14.4%
CSc1nc(Cl)cc(Nc2ccccc2N)n1 -3%
